Experimental data published in ChEMBL document CHEMBL3988442, “University of Dundee, Small-Polar-MMV Screening Library” (2021).

Tests used:
[1] = target: T1, Aspartate--tRNA(Asp/Asn) ligase (Mycobacterium tuberculosis (strain ATCC 25618 / H37Rv)) (UniProt P9WFW3); assay: Assay for Asp RNA synthetase-1 from Mycobacterium tuberculosis; format: functional; parameters: scale not given: direction of the effect not stated beside the values; settings: 30 µM; note: in the data most compounds retested in dose-response had high values
T1 sequence (whole entry): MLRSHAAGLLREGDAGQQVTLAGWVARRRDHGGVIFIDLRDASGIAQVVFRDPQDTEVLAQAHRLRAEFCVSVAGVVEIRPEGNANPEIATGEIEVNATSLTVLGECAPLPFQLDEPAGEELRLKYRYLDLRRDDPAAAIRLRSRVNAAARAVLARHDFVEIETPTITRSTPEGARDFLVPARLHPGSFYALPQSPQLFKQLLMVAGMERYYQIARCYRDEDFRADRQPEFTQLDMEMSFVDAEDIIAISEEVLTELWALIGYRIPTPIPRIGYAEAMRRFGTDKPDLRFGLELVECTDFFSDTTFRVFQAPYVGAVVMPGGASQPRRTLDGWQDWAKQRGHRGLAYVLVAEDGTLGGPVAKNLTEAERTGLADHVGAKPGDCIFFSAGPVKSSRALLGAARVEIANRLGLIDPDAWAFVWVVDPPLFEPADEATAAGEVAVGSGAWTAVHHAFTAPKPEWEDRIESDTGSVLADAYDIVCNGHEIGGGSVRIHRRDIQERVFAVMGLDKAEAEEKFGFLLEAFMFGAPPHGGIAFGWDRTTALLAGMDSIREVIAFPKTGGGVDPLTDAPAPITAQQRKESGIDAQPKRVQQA

[2] = target: Shiga toxin 2 (Escherichia coli O157:H7) (UniProt P09385+P09386); assay: E. coli 0.157:H7 Shiga Toxin SOP - stx2 screening assay; format: functional; parameters: scale not given: direction of the effect not stated beside the values; settings: 30 µM

Structure (SMILES)	Percent Effect [1]	Percent Effect [2]
CCn1nc(C)c(CCNC(=O)C2CCCN(CC(N)=O)C2)c1C (configuration not stated)	-2.59%	7.92%
Cc1cc(CN2CCc3nn(C(C)C)c(=O)cc3C2)no1	-1.25%	6.39%
CN(C)CC(=O)N1C[C@@H]2CC[C@H](Oc3ccccc3Cl)[C@@H]2C1	1.77%	12.4%
CN1CC2(CCN(Cc3ccoc3)CC2)COc2ccccc2S1(=O)=O	-0.268%	-18.6%
O=C(COc1cccc2c1CCC2=O)NCc1ccccc1F	10.4%	-7.67%
Cc1csc([C@@H]2C[C@@H]3CCN(C(=O)c4cc(C)on4)C[C@H]3O2)n1	0.801%	-17.6%
Cc1csc(CNC(=O)NCCc2ccc3c(c2)OCCO3)n1	-5.39%	-15.4%
CC(c1cccc(S(N)(=O)=O)c1)N(C)CCc1ccccc1 (configuration not stated)	5.72%	-26.2%
CN(Cc1cscn1)C1CCCN(Cc2noc(C3CC3)n2)C1 (configuration not stated)	-2.67%	0.508%
Cn1cc(-c2csc(CN3CCOCC3)n2)cn1	-7.74%	2.01%
CCCc1cc(C(=O)N(C)Cc2cnc3ccccc3n2)n(C)n1	8.2%	-6.99%
Cc1cnc(N2CCCC3(CCN(Cc4csc(C)n4)C3=O)C2)nc1 (configuration not stated)	6.32%	-0.084%
CNS(=O)(=O)c1ccc(C(=O)NC2CCOc3ccccc32)o1 (configuration not stated)	-4.13%	5.97%
COc1cc(C)sc1C(=O)N1CC(c2cccnc2)C1	3.09%	12.6%
CN1CCC(Oc2ccc(NC(=O)c3ccccc3Br)cc2)CC1	-0.921%	-69.6%
CN1CCOC(CNCc2cccc(OCc3ccccn3)c2)C1 (configuration not stated)	-8.22%	-16.3%
CNc1cccc(C2CCCN(C(=O)c3ccncc3)C2)n1 (configuration not stated)	-6.06%	17.8%
CC(CNC(=O)c1ccccc1Oc1cccnc1)N(C)C (configuration not stated)	-2.89%	-5.12%
COc1ccc(Br)c(C(=O)NCC2CCN(S(=O)(=O)C3CC3)CC2)c1	-8.22%	-0.843%
c1cc(CNCC2CNc3ccnn3C2)cc(N2CCCCC2)n1 (configuration not stated)	-2.55%	-110%
OC(CN1CCN(Cc2ccc(F)c(F)c2)CC1)C1CC1 (configuration not stated)	-4.54%	-0.879%
CCn1nc2c(cc1=O)CN(Cc1nc(-c3ccccn3)no1)CC2	29%	-43.5%
Cc1nc(C)n(C2CCCN(C(=O)c3csc(C(C)C)n3)C2)n1 (configuration not stated)	7.62%	4.53%

Structure (SMILES)	Percent Effect [1]	Percent Effect [2]
COc1cc(C(=O)NC(CC(=O)O)c2cccs2)cc(Cl)c1OC (configuration not stated)	3.71%	-19.3%
CS(=O)(=O)NCCCN1CCCC1Cc1ccccc1 (configuration not stated)	-3.08%	-0.572%
Cn1nc(C#N)c2c1CN(C(=O)c1cccnc1)CCC2	7.3%	-7.73%
CS(=O)(=O)N1C[C@@H]2CC[C@H](C1)N(Cc1cscn1)C2=O	0.593%	-13.6%
CCN1CC2(CC1=O)CN(Cc1cnn(C)c1)CCN(C(=O)C(C)C)C2 (configuration not stated)	-1.53%	-10.1%
COCCN1C(=O)C[C@H]2[C@H]1CCN2Cc1cccc(C#N)c1	-5.22%	-7.15%
NC[C@H]1CC[C@H](C(NC(=O)c2cccc(F)c2)c2ccccn2)CC1 (some centres not stated)	-0.28%	-71.9%
CS(=O)(=O)c1ccc(OCCNCc2cccc(F)c2)cc1	-5.13%	-38.6%
CO[C@@H]1CCN(C(=O)c2ccccn2)[C@H]1Cc1ccccc1	3.21%	4.36%
CC(C)c1nc(C2CCCN2C(=O)c2cnc[nH]2)no1 (configuration not stated)	0.204%	26.7%
NC(=O)CN1CCC(C(=O)N2CCCC(OCc3cccnc3)C2)CC1 (configuration not stated)	-13.4%	18%
Cc1nccn1CC1CCCN1CCCc1nc(-c2cccs2)no1 (configuration not stated)	5.89%	16.4%
Cc1nc(C)n(CC2CN(CC(=O)Nc3cccnc3)CCO2)n1 (configuration not stated)	-1.48%	2.66%
COc1ccc(CN2CCC3(CC2)CCN(CC2CC2)C3=O)cc1	-4.6%	-2.04%
COc1ccc(C2=CCN(C(=O)CN(C)CC(N)=O)CC2)cc1	-2.46%	-18.1%
CCc1nc(C2CCCN2C(=O)c2ccoc2C)no1 (configuration not stated)	1.77%	-24%
Cc1ccc(N2CCCN(C(=O)C3(C#N)CCCCC3)CC2)nn1	-0.989%	4.54%
CCCOc1ccc(NC(=O)NCCC(=O)N(C)C)cc1Cl	1.09%	-67.2%
CC(NC(=O)N(C)Cc1ccc(Cl)s1)c1ccccn1 (configuration not stated)	-2.02%	-6.3%
Cc1nc(C)c(CC(=O)Nc2nnc(C)s2)c(=O)[nH]1	-2.12%	19%
N#Cc1ccc(C(=O)NCCCNc2ccc(C(F)(F)F)cn2)cc1	-4.52%	28.9%
Cc1ccc([C@@H]2CN(S(=O)(=O)C(C)C)C[C@H]2N(C)C)cc1	0.183%	12.9%
COc1c(CNC2CCOc3ccccc32)c(C(C)C)nn1C (configuration not stated)	0.728%	2.37%
